The record followed here is the supplement of paper PMC12645437, “Orthogonal IMiD-Degron Pairs Induce Selective Protein Degradation in Cells” (ACS Chemical Biology, 2025).

In this test the target is T1, CRBN, Q96SW2.
T1 chain: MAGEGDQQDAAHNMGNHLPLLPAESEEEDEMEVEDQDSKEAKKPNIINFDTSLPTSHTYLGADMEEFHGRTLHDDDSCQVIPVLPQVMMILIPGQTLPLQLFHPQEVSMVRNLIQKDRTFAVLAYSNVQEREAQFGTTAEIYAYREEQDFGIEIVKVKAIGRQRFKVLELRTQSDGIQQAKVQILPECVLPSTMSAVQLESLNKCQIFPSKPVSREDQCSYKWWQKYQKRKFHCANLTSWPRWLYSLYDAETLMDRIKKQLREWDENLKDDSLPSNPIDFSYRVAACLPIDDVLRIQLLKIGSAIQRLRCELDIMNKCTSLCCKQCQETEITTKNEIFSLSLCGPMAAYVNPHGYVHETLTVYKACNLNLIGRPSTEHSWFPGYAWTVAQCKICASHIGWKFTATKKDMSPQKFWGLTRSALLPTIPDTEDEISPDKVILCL
Put plainly: log2 fold change of degron read counts, EGFP-low vs EGFP+ sorted cells (limma voom), compound-induced degradation; higher = more compound-induced degradation of the degron-EGFP fusion; degrons are variants of IKZF1/3 zinc finger 2; compound dose not given here. To be noted: Jurkat, 18 h. As to the method:
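Pooled library of 8380 IKZF3 ZF2 degron mutants (positions 146-167 varied within the IKZF3 130-189 degron; only the varied core is printed, flanks not printed) fused to EGFP with IRES-mCherry, lentivirally expressed in Jurkat cells. mCherry+ cells were treated with one IMiD compound for 18 h (dose not stated) and FACS-sorted into EGFP-low and EGFP+ populations. Degron sequences were counted by NGS, and log2FC (EGFP-low vs EGFP+) was estimated by limma voom over 3 biological replicates.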

The mark [1] stands for this setting: compound: compound 19 (5-tert-butyl-thalidomide).
[2] abbreviates: compound: compound 22 (5-morpholino-thalidomide).
The mark [3] stands for this setting: compound: compound 33 (diphenyl IMiD analogue).

In all, about 8,300 sequences were measured (“log2 fold change of degron read counts, EGFP-low vs EGFP+ sorted cells (limma voom), compound-induced degradation”: median about -1.1, highest 2% from about 3.2 on). The full list was thinned out, with the highest values kept by preference.
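Note: pooled lentiviral library of zinc finger degron-EGFP fusions in mCherry-positive Jurkat cells, FACS-sorted after compound exposure, with degron abundance counted by next-generation sequencing.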

For the sequence FQCEICGRNFTQKGNLLRHIKL [46F_47Q_49E_50I_52G_53R_54N_55F_67L_, Q9UKT9], the “log2 fold change of degron read counts” value by setting is: under setting [1], -2.38; under setting [2], -2.7; under setting [3], -0.772; (compound: thalidomide) 0.915.

Regarding FACPQCGAHFTQKGNLLRHIKL [46F_47A_49P_50Q_52G_53A_54H_55F_67L_, Q9UKT9], the “log2 fold change of degron read counts” value was 0.167 under setting [1], -2 under setting [2], -1.13 under setting [3] and -1.72 (compound: thalidomide).

For FRCPQCGAYFTQKGNLLRHIKL [46F_47R_49P_50Q_52G_53A_54Y_55F_67L_, Q9UKT9], the “log2 fold change of degron read counts” value was -1.85 under setting [1], -1.73 under setting [2], -0.273 under setting [3] and -0.427 (compound: thalidomide).

As to FYCNICGAPFTQKGNLLRHIKL [46F_47Y_49N_50I_52G_53A_54P_55F_67L_, Q9UKT9], the “log2 fold change of degron read counts” value reads like this: under setting [1], 3.87; under setting [2], 3.54; under setting [3], 2.43; (compound: thalidomide) 1.04.

As to FRCNICGAPFTQKGNLLRHIKL [46F_47R_49N_50I_52G_53A_54P_55F_67L_, Q9UKT9], the “log2 fold change of degron read counts” value is, setting by setting: under setting [1], 2.88; under setting [2], 3.49; under setting [3], 3.05; (compound: thalidomide) 3.38.

As to FTCNICGAPFTQKGNLLRHIKL [46F_47T_49N_50I_52G_53A_54P_55F_67L_, Q9UKT9], the “log2 fold change of degron read counts” value under setting [1] came to 2.03, the “log2 fold change of degron read counts” value under setting [2] was 3.03, the “log2 fold change of degron read counts” value under setting [3] was determined as 2.21 and the “log2 fold change of degron read counts” value (compound: thalidomide) came to 2.73.

Regarding FLCNICGAPFTQKGNLLRHIKL [46F_47L_49N_50I_52G_53A_54P_55F_67L_, Q9UKT9], the “log2 fold change of degron read counts” value under setting [1] is 1.46, the “log2 fold change of degron read counts” value under setting [2] amounted to 1.8, the “log2 fold change of degron read counts” value under setting [3] came out at 2.1 and the “log2 fold change of degron read counts” value (compound: thalidomide) was found to be 2.49.

With FNCNICGAPFTQKGNLLRHIKL [46F_47N_49N_50I_52G_53A_54P_55F_67L_, Q9UKT9], the “log2 fold change of degron read counts” value is, setting by setting: under setting [1], 3.04; under setting [2], 1.9; under setting [3], 0.574; (compound: thalidomide) 0.97.

On to FVCNICGAPFTQKGNLLRHIKL [46F_47V_49N_50I_52G_53A_54P_55F_67L_, Q9UKT9], for which the “log2 fold change of degron read counts” value was found to be 1.87 under setting [1], 3.32 under setting [2], 2.44 under setting [3] and 3.33 (compound: thalidomide).

As for FVCNQCGAPFTQKGNLLRHIKL [46F_47V_49N_50Q_52G_53A_54P_55F_67L_, Q9UKT9], the “log2 fold change of degron read counts” value was -1.48 under setting [1], 0.603 under setting [2], -0.000403 under setting [3] and 0.468 (compound: thalidomide).

As for FECNICGAPFTQKGNLLRHIKL [46F_47E_49N_50I_52G_53A_54P_55F_67L_, Q9UKT9], the “log2 fold change of degron read counts” value reads like this: under setting [1], 0.92; under setting [2], -1.22; under setting [3], 0.793; (compound: thalidomide) 1.96.

As to FICNICGAPFTQKGNLLRHIKL [46F_47I_49N_50I_52G_53A_54P_55F_67L_, Q9UKT9], the “log2 fold change of degron read counts” value turned out to be 1.31 under setting [1], 3.43 under setting [2], 2.32 under setting [3] and 2.76 (compound: thalidomide).

As for FRCEICGRPFTQKGNLLRHIKL [46F_47R_49E_50I_52G_53R_54P_55F_67L_, Q9UKT9], the “log2 fold change of degron read counts” value runs as follows: under setting [1], -0.208; under setting [2], 1.72; under setting [3], 2.22; (compound: thalidomide) 2.06.

FNCPICGHTFTQKGNLLRHIKL [46F_47N_49P_50I_52G_53H_54T_55F_67L_, Q9UKT9]: the “log2 fold change of degron read counts” value runs as follows: under setting [1], -2.31; under setting [2], -2.29; under setting [3], -2.08; (compound: thalidomide) -2.24.

Regarding FFCEICGRSFTQKGNLLRHIKL [46F_47F_49E_50I_52G_53R_54S_55F_67L_, Q9UKT9], the “log2 fold change of degron read counts” value by setting is: under setting [1], 0.599; under setting [2], 0.147; under setting [3], -0.0546; (compound: thalidomide) -0.893.

For FNCEQCGACFTQKGNLLRHIKL [46F_47N_49E_50Q_52G_53A_54C_55F_67L_, Q9UKT9], the “log2 fold change of degron read counts” value reads like this: under setting [1], -1.28; under setting [2], -2.78; under setting [3], -2.07; (compound: thalidomide) -2.41.

Turning to FFCPICGHDFTQKGNLLRHIKL [46F_47F_49P_50I_52G_53H_54D_55F_67L_, Q9UKT9], the “log2 fold change of degron read counts” value under setting [1] is -2.5, the “log2 fold change of degron read counts” value under setting [2] was -3.06, the “log2 fold change of degron read counts” value under setting [3] was -2.39 and the “log2 fold change of degron read counts” value (compound: thalidomide) was -2.25.

Consider FLCEICGAYFTQKGNLLRHIKL [46F_47L_49E_50I_52G_53A_54Y_55F_67L_, Q9UKT9], for which the “log2 fold change of degron read counts” value under setting [1] was 0.402, the “log2 fold change of degron read counts” value under setting [2] was -0.763, the “log2 fold change of degron read counts” value under setting [3] turned out to be 0.888 and the “log2 fold change of degron read counts” value (compound: thalidomide) came to 1.03.

With FHCNQCGAPFTQKGNLLRHIKL [46F_47H_49N_50Q_52G_53A_54P_55F_67L_, Q9UKT9], the “log2 fold change of degron read counts” value by setting is: under setting [1], -0.273; under setting [2], -1.39; under setting [3], -1.33; (compound: thalidomide) -1.72.

Take FACNICGAPFTQKGNLLRHIKL [46F_47A_49N_50I_52G_53A_54P_55F_67L_, Q9UKT9]: the “log2 fold change of degron read counts” value under setting [1] worked out at 3, the “log2 fold change of degron read counts” value under setting [2] worked out at 2.25, the “log2 fold change of degron read counts” value under setting [3] was 0.28 and the “log2 fold change of degron read counts” value (compound: thalidomide) amounted to 1.19.

Regarding FKCNICGAPFTQKGNLLRHIKL [46F_47K_49N_50I_52G_53A_54P_55F_67L_, Q9UKT9], the “log2 fold change of degron read counts” value by setting is: under setting [1], 1.75; under setting [2], 0.553; under setting [3], -1.66; (compound: thalidomide) 1.84.

In the case of FDCNICGAPFTQKGNLLRHIKL [46F_47D_49N_50I_52G_53A_54P_55F_67L_, Q9UKT9], the “log2 fold change of degron read counts” value under setting [1] was found to be 0.00765, the “log2 fold change of degron read counts” value under setting [2] was found to be 0.55, the “log2 fold change of degron read counts” value under setting [3] was -0.25 and the “log2 fold change of degron read counts” value (compound: thalidomide) worked out at 0.701.

Consider FFCNICGAPFTQKGNLLRHIKL [46F_47F_49N_50I_52G_53A_54P_55F_67L_, Q9UKT9], for which the “log2 fold change of degron read counts” value runs as follows: under setting [1], 3.82; under setting [2], 3.29; under setting [3], 1.81; (compound: thalidomide) 0.893.

With FQCNICGAPFTQKGNLLRHIKL [46F_47Q_49N_50I_52G_53A_54P_55F_67L_, Q9UKT9], the “log2 fold change of degron read counts” value is, setting by setting: under setting [1], 2.35; under setting [2], 3.09; under setting [3], 1.74; (compound: thalidomide) 3.71.

With FHCNICGAPFTQKGNLLRHIKL [46F_47H_49N_50I_52G_53A_54P_55F_67L_, Q9UKT9], the “log2 fold change of degron read counts” value under setting [1] was 3.64, the “log2 fold change of degron read counts” value under setting [2] turned out to be 3.01, the “log2 fold change of degron read counts” value under setting [3] is 1.94 and the “log2 fold change of degron read counts” value (compound: thalidomide) turned out to be 1.11.

Take FMCNICGAPFTQKGNLLRHIKL [46F_47M_49N_50I_52G_53A_54P_55F_67L_, Q9UKT9]: the “log2 fold change of degron read counts” value by setting is: under setting [1], 2.52; under setting [2], 3.05; under setting [3], 3.24; (compound: thalidomide) 2.42.

Regarding FSCNICGAPFTQKGNLLRHIKL [46F_47S_49N_50I_52G_53A_54P_55F_67L_, Q9UKT9], the “log2 fold change of degron read counts” value by setting is: under setting [1], 2.52; under setting [2], 2.26; under setting [3], 1.18; (compound: thalidomide) 1.71.

Regarding FWCEICGRFFTQKGNLLRHIKL [46F_47W_49E_50I_52G_53R_54F_55F_67L_, Q9UKT9], the “log2 fold change of degron read counts” value was 1.04 under setting [1], 1.16 under setting [2], 0.269 under setting [3] and -0.94 (compound: thalidomide).
